The values that follow come from PubChem BioAssay (NCATS).

Records with an inconclusive call do not appear. Values without a mark were called inactive. The call rests on the fitted dose curve; in most records, active means well fitted inhibition curve with a large enough effect; inconclusive means small, poorly fitted or top-dose-only effect; inactive means flat fitted curve, though single readings scatter. *1 amine or outer side, *2 acyl side, *3 side chain or, on linkers, in order; H or OH if unused. Where a SMILES comes first, the peptide text is derived from it. Bridges are numbered along the chain shown (N, C = ends). [ ]: non-standard residue; d: D form. The star is where a group is joined. X5 = NC1=N[C@@H]([C@H](N[*:1])C(=O)[*:2])C[C@H](O)N1; X1 = CC[C@@H](C)[C@@H](N)C1=N[C@H](C(=O)*)CS1; ΔAla(Z-3-ureido) = NC(=O)N/C=C(\N)C(=O)O; d(aIle) = CC[C@H](C)[C@@H](N)C(=O)O; β3hOrn = NCCC[C@H](N)CC(=O)*; dOrn = NCCC[C@@H](N)C(=O)O; Dap = NC[C@H](N)C(=O)O
On the % scale 0 is the no-effect control and ±100 the full control effect.

The target in the test is Voltage-gated inwardly rectifying potassium channel KCNH2 (Homo sapiens) (UniProt Q12809). The test can be described thus: qHTS Assay for Small Molecule Inhibitors of the Human hERG Channel Activity (AID 588834).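 Further: top concentration of the series differs between compounds; lower thallium flux fluorescence means stronger hERG block; nearly all actives have a fitted effect of over 50% in size.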 Particulars: U2OS BacMam hERG, FluxOR thallium flux fluorescence; series mostly up to 46.1 µM; activity change, negative = inhibition: at the top concentration. A digest of the protocol: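 In hERG-transduced U2OS cells, dye-loaded for 1 hr at room temperature in dark, test compounds incubated 10 min at 37 °C before thallium stimulation. AC50 values derived by Hill modelling of concentration-response.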
Voltage-gated inwardly rectifying potassium channel KCNH2 (Homo sapiens), sequence (Q12809 whole entry, looked up): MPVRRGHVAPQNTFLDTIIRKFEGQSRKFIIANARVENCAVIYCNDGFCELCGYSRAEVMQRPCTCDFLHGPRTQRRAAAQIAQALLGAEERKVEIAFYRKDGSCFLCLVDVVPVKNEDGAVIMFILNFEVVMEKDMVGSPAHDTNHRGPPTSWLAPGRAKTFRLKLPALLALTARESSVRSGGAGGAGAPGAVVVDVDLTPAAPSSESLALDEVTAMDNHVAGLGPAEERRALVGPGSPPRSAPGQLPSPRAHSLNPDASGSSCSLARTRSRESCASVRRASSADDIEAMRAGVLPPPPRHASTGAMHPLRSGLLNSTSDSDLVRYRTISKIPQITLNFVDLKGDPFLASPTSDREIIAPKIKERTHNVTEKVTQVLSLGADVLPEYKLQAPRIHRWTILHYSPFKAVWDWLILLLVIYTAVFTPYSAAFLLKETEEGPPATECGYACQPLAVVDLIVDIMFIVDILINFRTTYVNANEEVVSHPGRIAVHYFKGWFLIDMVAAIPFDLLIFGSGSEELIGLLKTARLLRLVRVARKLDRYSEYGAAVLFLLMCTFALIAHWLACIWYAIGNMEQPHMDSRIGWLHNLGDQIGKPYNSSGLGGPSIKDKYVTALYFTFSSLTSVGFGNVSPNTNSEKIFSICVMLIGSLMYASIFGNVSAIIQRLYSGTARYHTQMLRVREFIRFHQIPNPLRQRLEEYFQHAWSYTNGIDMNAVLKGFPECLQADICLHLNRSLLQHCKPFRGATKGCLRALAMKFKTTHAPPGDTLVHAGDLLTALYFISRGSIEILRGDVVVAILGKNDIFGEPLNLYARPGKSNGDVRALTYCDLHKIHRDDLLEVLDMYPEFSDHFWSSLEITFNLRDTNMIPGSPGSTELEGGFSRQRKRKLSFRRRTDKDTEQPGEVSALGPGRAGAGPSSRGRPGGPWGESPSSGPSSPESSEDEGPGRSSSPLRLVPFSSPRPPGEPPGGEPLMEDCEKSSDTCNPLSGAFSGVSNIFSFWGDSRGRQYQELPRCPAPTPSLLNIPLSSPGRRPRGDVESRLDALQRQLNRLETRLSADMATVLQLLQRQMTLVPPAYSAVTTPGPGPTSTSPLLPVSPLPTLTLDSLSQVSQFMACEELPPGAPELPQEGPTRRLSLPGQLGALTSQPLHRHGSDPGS
Background: qHTS replaces the single test concentration by a dilution series.
With `CC1CS(=O)(=O)CCN1/N=C/c1ccc([N+](=O)[O-])o1` (centres undefined), the “activity change, negative = inhibition” value is 13% [at 20.6 µM].
The same measure for `CC(C)[C@@H](C)/C=C/[C@@H](C)[C@H]1CC[C@H]2/C(=C/C=C3\C[C@@H](O)CC[C@@H]3C)CCC[C@]12C`: 16.1%; for `CCc1cn([C@H]2C[C@H](O)[C@@H](CO)O2)c(=O)[nH]c1=O`: 3.36%; for `OC[C@H]1OC([S-])[C@H](O)[C@@H](O)[C@@H]1O.[Au+]` (some centres undefined): 5.42%.
`NC[C@H]1O[C@H](O[C@H]2[C@H](O)[C@@H](O[C@H]3O[C@H](CO)[C@@H](O)[C@H](N)[C@H]3O)[C@H](N)C[C@@H]2N)[C@H](N)C[C@@H]1O`: the “activity change, negative = inhibition” value is 0.829% [at 20.6 µM].
For `C[C@H]1[C@@H](OC(=O)CCC(=O)O)O[C@@H]2OC3(C)CC[C@H]4[C@H](C)CC[C@@H]1[C@@]24OO3` the value was 3.74%.
Consider `O=C(O)[C@@H]1C[C@H](CP(=O)(O)O)CCN1`, for which the “activity change, negative = inhibition” value is 8.36%.
The same measure for `NC(Cc1ccccc1)C(=O)O` (centres undefined): 12.1%.
The same measure for `C=CC1=C(C(=O)O)N2C(=O)[C@@H](NC(=O)/C(=N/OCC(=O)O)c3csc(N)n3)[C@H]2SC1` (stereo in doubt): 1.33% [at 20.6 µM]; for `NC(=O)[C@@H]1C[C@]2(NC(=O)NC2=O)c2cc(F)ccc2O1`: 11.6%; for `CC[C@H](CC[C@@H](C)[C@H]1CC[C@H]2[C@@H]3CC=C4C[C@@H](O)CC[C@]4(C)[C@H]3CC[C@]12C)C(C)C`: -0.0834%.
The same measure for `OC[C@@H](O)C(O)[C@H](O)CO`: -11.7%.
On to `Cc1ccc(S(=O)(=O)NC(=O)N[C@@H](C)Cc2ccccc2)cc1`, for which the “activity change, negative = inhibition” value is 13.4%.
For `O=[N+]([O-])O[C@@H]1CO[C@H]2[C@@H]1OC[C@@H]2O`, the “activity change, negative = inhibition” value is 4.03%.
As for `CO/N=C(\C(=O)N[C@@H]1C(=O)N2C(C(=O)O)=C(C[N+]3(C)CCCC3)CS[C@H]12)c1csc(N)n1`, the “activity change, negative = inhibition” value was 0.634%.
For `C=O` the value was 10.7%.
The same measure for `CCCC(=O)Nc1c(I)cc(I)c(CC(CC)C(=O)O)c1I` (centres undefined): 16.9%; for `CO/N=C(\C(=O)N[C@@H]1C(=O)N2C(C(=O)[O-])=C(C[n+]3ccc(N)n3CCO)CS[C@H]12)c1csc(N)n1`: 13.6%.
The same measure for `NC[C@@H]1O[C@H](O[C@H]2[C@@H](O)[C@H](O[C@@H]3[C@@H](O)[C@H](N)C[C@H](N)[C@H]3O[C@H]3O[C@H](CO)[C@@H](O)[C@H](O)[C@H]3N)O[C@@H]2CO)[C@H](N)[C@@H](O)[C@@H]1O`: -7.02%; for `NCCC[C@H](N)CC(=O)N[C@H]1CNC(=O)[C@H]([C@H]2C[C@H](O)NC(N)=N2)NC(=O)/C(=C/NC(N)=O)NC(=O)[C@H](CO)NC(=O)[C@H](CO)NC1=O` (β3hOrn-[Dap]SS[ΔAla(Z-3-ureido)][X5]; lactam 1-C): 21.1%.
Regarding `CNCC(=O)N[C@@H](CCCN=C(N)N)C(=O)N[C@H](C(=O)N[C@@H](Cc1ccc(O)cc1)C(=O)N[C@H](C(=O)N[C@@H](Cc1cnc[nH]1)C(=O)N1CCC[C@H]1C(=O)N[C@@H](C)C(=O)O)C(C)C)C(C)C`, the “activity change, negative = inhibition” value is 21.7%.
Turning to `CCCCC(=O)O[C@H]1CC[C@H]2[C@@H]3CCc4cc(O)ccc4[C@H]3CC[C@]12C`, the “activity change, negative = inhibition” value was -14.4%.
For `C[C@]12CC[C@@H]3c4ccc(O)cc4CC[C@H]3[C@@H]1CC[C@@H]2OP(=O)(O)O` the value was -8.75%; for `CNCC(O)c1ccc(OC(=O)C(C)(C)C)c(OC(=O)C(C)(C)C)c1` (centres undefined), -7.91% [at 20.6 µM].
Consider `CC1(C)[C@@H]2CC[C@@]1(C)[C@H](OC(=O)CSC#N)C2`, for which the “activity change, negative = inhibition” value was -1.84%.
For `CC1=C(/C=C/C(C)=C/C=C/C(C)=C/C=C/C=C(C)/C=C/C=C(C)/C=C/C2=C(C)C[C@@H](O)CC2(C)C)C(C)(C)C[C@H](O)C1` the value was -6.39%; for `CN[C@@H]1[C@@H](O)[C@@H](O[C@@H]2[C@@H](O)[C@H](O[C@H]3O[C@H](CN)[C@@H](O)[C@H](O)[C@H]3O)[C@@H](N)C[C@H]2NC(=O)C(O)CN)OC[C@]1(C)O` (some centres undefined), 16.3%; for `O=C1c2c(O)cccc2[C@H]([C@@H]2O[C@H](CO)[C@@H](O)[C@H](O)[C@H]2O)c2cc(CO)cc(O)c21`, 4.23%.
With `Cc1cc(O)c2c(c1)O[C@@]1(C)CC[C@H]3C(C)(C)CCCC34CO[C@@H]2[C@H]41` (some centres undefined), the “activity change, negative = inhibition” value was -29.4%.
The same measure for `CC[C@@H](C)[C@@H](N)C1=N[C@H](C(=O)N[C@@H](CC(C)C)C(=O)N[C@@H](CCC(=O)O)C(=O)N[C@@H](C(=O)N[C@@H]2CCCCNC(=O)[C@@H](CC(N)=O)NC(=O)[C@@H](CC(=O)O)NC(=O)[C@@H](Cc3cnc[nH]3)NC(=O)[C@@H](Cc3ccccc3)NC(=O)[C@@H]([C@H](C)CC)NC(=O)[C@@H](CCCN)NC2=O)[C@@H](C)CC)CS1` (X1-LE[d(aIle)][dK][dOrn][dI][dF][dH][dD][dN]; lactam 4-C): 2.25% [at 20.6 µM].
For `C=C1[C@@H]2CC[C@@H](C2)C1(C)C` the value was 19.6%.
The same measure for `NC[C@H]1O[C@H](O[C@H]2[C@H](O)[C@@H](O[C@H]3O[C@H](CO)[C@@H](O)[C@H](N)[C@H]3O)[C@H](N)C[C@@H]2N)[C@H](O)[C@@H](O)[C@@H]1O`: 10.2% [at 20.6 µM].
With `CC(C)(C)NCC(O)CSc1nc(-c2ccc(C(N)=O)s2)cs1` (centres undefined), the “activity change, negative = inhibition” value is -10%.
For `CCCCC/C=C\CCC(=O)N[C@H]1[C@H](Oc2c3cc4cc2Oc2ccc(cc2Cl)[C@@H](O[C@@H]2O[C@H](CO)[C@@H](O)[C@H](O)[C@H]2NC(C)=O)[C@@H]2NC(=O)[C@H](NC(=O)[C@@H]4NC(=O)[C@H]4NC(=O)[C@@H](Cc5ccc(c(Cl)c5)O3)NC(=O)[C@H](N)c3ccc(O)c(c3)Oc3cc(O)cc4c3)c3ccc(O)c(c3)-c3c(O[C@H]4O[C@H](CO)[C@@H](O)[C@H](O)[C@@H]4O)cc(O)cc3[C@@H](C(=O)O)NC2=O)O[C@H](CO)[C@@H](O)[C@@H]1O` the value was 3.68% [at 20.6 µM]; for `O=C(O)c1cc(O)c2c(c1)[C@H]([C@H]1c3cc(C(=O)O)cc(O)c3C(=O)c3c(O[C@@H]4O[C@H](CO)[C@@H](O)[C@H](O)[C@H]4O)cccc31)c1cccc(O[C@@H]3O[C@H](CO)[C@@H](O)[C@H](O)[C@H]3O)c1C2=O`, 4.17%; for `CC1=C[C@H](O)CC(C)(C)[C@H]1/C=C/C(C)=C/C=C/C(C)=C/C=C/C=C(C)/C=C/C=C(C)/C=C/C1=C(C)C[C@@H](O)CC1(C)C`, 7.71%.
Turning to `CCN(CC)CCOC[C@H]1O[C@@H](O)[C@H](OCCN(CC)CC)[C@@H](O)[C@@H]1O`, the “activity change, negative = inhibition” value is 3.03%.
The same measure for `CCCCCCCCCCCCCCCC(=O)OC[C@H](COP(=O)([O-])OCC[N+](C)(C)C)OC(=O)CCCCCCCCCCCCCCC`: 0.775%; for `C=CC1=C(C(=O)O)N2C(=O)[C@@H](NC(=O)/C(=N\O)c3csc(N)n3)[C@H]2SC1` (stereo in doubt): -3.52%.
